# Bioassay records (PubChem BioAssay)
# Rows were chosen to be rich in hits. Some 13% of all compounds tested hit in one or more screens of this group.
# USP7 inh – inhibitors of human USP7 deubiquitinase. Q93009. purified USP7, Ub-rhodamine cleavage fluorescence. inhibition, % at 20 µM. actives 0.3% (n = 47,000). AID 1645854
# UCHL1 block – human UCHL1 deubiquitinase inhibition; actives 0.2% (n = 47,000); P09936; inhibition, % at 20 µM; purified UCHL1, Ub-rhodamine cleavage fluorescence; AID 1645859
# USP17 inh – blocks human USP17 ubiquitin-rhodamine cleavage; A8MUK1; purified USP17, Ub-rhodamine cleavage fluorescence, 3 h; inhibition, % at 50 µM; actives 6.5% (n = 47,000)
# Target sequence (A8MUK1 whole entry, looked up): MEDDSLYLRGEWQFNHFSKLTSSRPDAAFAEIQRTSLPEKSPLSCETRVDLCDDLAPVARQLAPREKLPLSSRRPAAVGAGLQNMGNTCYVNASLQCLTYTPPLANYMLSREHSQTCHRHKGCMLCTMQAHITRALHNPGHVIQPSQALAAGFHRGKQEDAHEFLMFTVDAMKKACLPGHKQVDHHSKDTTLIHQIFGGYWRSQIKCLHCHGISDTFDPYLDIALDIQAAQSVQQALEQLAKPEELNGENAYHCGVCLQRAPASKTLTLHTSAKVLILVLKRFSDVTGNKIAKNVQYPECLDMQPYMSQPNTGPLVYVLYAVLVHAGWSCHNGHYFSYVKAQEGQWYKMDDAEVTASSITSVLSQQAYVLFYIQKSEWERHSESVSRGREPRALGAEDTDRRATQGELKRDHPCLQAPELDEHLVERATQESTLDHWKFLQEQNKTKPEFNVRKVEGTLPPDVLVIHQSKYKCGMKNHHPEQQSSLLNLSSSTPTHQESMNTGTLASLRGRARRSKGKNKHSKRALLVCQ
# USP10 inh – blocks human USP10 ubiquitin-rhodamine cleavage. AID 1645856. actives 1.1% (n = 47,000). inhibition, % at 20 µM. purified USP10, Ub-rhodamine fluorescence, 60 min
# USP30 block – blocks human USP30 ubiquitin-rhodamine cleavage. Q70CQ3. purified USP30, Ub-rhodamine cleavage fluorescence. inhibition, % at 25 µM. actives 5.3% (n = 47,000). AID 1645860
# USP8 block – inhibitors of human USP8 deubiquitinase; AID 1645853; actives 4.2% (n = 47,000); inhibition, % at 20 µM; purified USP8, Ub-rhodamine cleavage fluorescence, 30 min
# Starred values were filed as active, the others as inactive; · = no result shown. Cut-off read from the data, not from the text of the source: active = inhibition above about 30%; inactive = the rest.
SMILES,USP7 inh,UCHL1 block,USP17 inh,USP10 inh,USP30 block,USP8 block
COc1cc(OC)c(C2CC(=O)Nc3nc(C)[nH]c(=O)c32)cc1OC (configuration not stated),-9.3,-9.3,-17.8,-4.6,-62.7,-4.3
COc1ccccc1NC(=O)c1cc(S(=O)(=O)N2CCCC2)ccc1Cl,-0.1,-0.2,0.3,2.2,-6.6,-2.2
CC(C)OCCCN1C(=O)C2C(C(=O)Nc3ccc(Oc4ccccc4)cc3)C3C=CC2(O3)C1C(=O)NC1CCCCC1 (configuration not stated),-14.8,2.7,50.7*,5.1,12.9,8.1
CCCC1Cc2c(sc3nc(SCc4cccc(F)c4)nc(N)c23)CO1 (configuration not stated),-31.1,-2.8,2.8,9.4,-5.1,16.3
Cc1ccc(CN(C)C(=O)Cn2nc(C)c(S(=O)(=O)N3CCc4ccccc43)c2C)o1,2.3,4.6,10.1,-2.0,2.8,25.0
CC1CCN(C(=O)COc2ccc(NC(=O)C3CC3)cn2)CC1,0.8,-2.4,-1.5,-4.1,-13.2,16.0
Oc1ccc2ccccc2c1CN1CCCC1,2.8,1.6,16.7,0.5,-1.7,37.5*
CC(OC(=O)c1ccc2c(c1)OCCO2)C(=O)NCC1CCCCC1 (configuration not stated),-2.2,-1.0,28.9,1.0,53.1*,3.3
CCn1c(=O)c2ccccc2n(Cc2nc(-c3ccccc3OC)no2)c1=O,0.8,2.6,56.3*,-1.0,5.7,15.3
COc1cccc(OC)c1C(=O)C1CC(=O)Nc2n[nH]c(C)c21 (configuration not stated),5.4,1.1,-2.5,-0.6,4.6,1.8
Cc1ccccc1Cn1ccc(NC(=O)c2noc(C)c2[N+](=O)[O-])n1,2.8,0.6,-8.7,1.0,7.9,-81.2
CCn1c(=O)c2cc(C(=O)Nc3ccc(OC)c(OC)c3)nn2c2ccccc21,3.0,-1.6,-11.0,-4.2,-5.7,-56.5
CN(C)c1cc(C(=O)NC2CC2)c2cc(F)ccc2n1,-0.6,-3.7,-3.1,-4.0,3.2,-0.7
N=C1C(c2nc3ccccc3s2)=C(O)CN1Cc1ccc(F)cc1,3.3,-2.6,50.7*,8.8,17.7,33.3*
Cc1ccc([N+](=O)[O-])cc1NC(=O)CCN1C(=O)c2ccccc2S1(=O)=O,-11.4,-5.3,30.8*,0.3,48.6*,-7.3
c1ccc(N2CCN(c3nc(NCC4CCCO4)c4ccccc4n3)CC2)cc1 (configuration not stated),6.5,9.3,12.3,5.6,6.7,17.2
COc1ccccc1S(=O)(=O)N1CC[C@@H]2CN(C)[C@@H]2C1,4.5,-0.3,55.8*,0.7,18.4,-0.5
Cc1ccc(-n2cc(C(=O)NCc3cccnc3)nn2)cc1C,-5.7,-1.1,·,8.3,66.5*,-2.6
Cc1nc(-c2cccnc2)nc2c1CC(=O)N2C1CCCC1,-3.5,3.3,11.5,-0.7,4.0,37.3*
CC(C)Cn1c(C2CC(=O)N(Cc3ccc(F)cc3)C2)nc2ccccc21 (configuration not stated),-10.5,-2.8,-9.4,-0.1,-7.7,-3.4
COc1cccc(CC(NC(C)=O)C(=O)NC2CCN(c3nc(OC)nc(OC)n3)CC2)c1 (configuration not stated),-4.0,-6.6,-11.4,-5.6,-32.3,-12.5
C#CCNC(=O)CC[C@H]1CNC(=O)[C@@H]2[C@@H](CCN2C2CCCCC2)N1C,-7.4,9.3,-42.1,2.6,32.0*,42.3*
COc1ccc2c(CCNC(=O)C(C)Sc3nnnn3-c3ccccc3)c[nH]c2c1 (configuration not stated),1.3,5.0,-8.3,0.1,6.0,0.8
Cc1ccc(NC(=O)CCC(=O)Nc2ccc3nc(N4CCCCC4)cc(C)c3c2)c(Br)c1,2.6,8.6,63.4*,1.4,34.2*,33.3*
Cc1ccc(Cl)c(-n2nnc(C(=O)Nc3ccccc3C#N)c2C)c1,0.0,-0.4,56.1*,11.5,30.2*,16.5
SMILES,USP7 inh,UCHL1 block,USP17 inh,USP10 inh,USP30 block,USP8 block
O=C(NCc1ccncc1)C1CCN(c2cncnc2N2CCCCC2)CC1,-3.8,-9.1,-12.2,-1.0,-42.2,-14.6
Cc1c(Cc2ccc3c(c2)OCO3)sc(NC(=O)c2ccc(S(=O)(=O)N3CCOCC3)cc2)c1C#N,-1.8,-3.8,24.5,21.4,-44.1,3.2
O=C(CC1C(=O)N(Cc2cccnc2)c2nc3ccccc3n21)Nc1cccc2ccccc12 (configuration not stated),-9.0,1.1,64.2*,-1.6,22.1,-37.4
COc1ccc(NC(=O)Cn2cnc(NC(=O)c3ccccc3)n2)cc1,0.2,-0.9,45.8*,-14.2,-0.7,26.3
CN1[C@@H](CCC(=O)N2CCOCC2)CNC(=O)[C@@H]2[C@H]1CCN2Cc1ccc(F)cc1,-23.9,10.0,-72.2,-0.4,1.4,43.0*
NC(=O)c1cnn2c(C3CCCCN3C(=O)c3ccccc3)ccnc12 (configuration not stated),1.3,-0.2,-3.0,-1.0,16.4,-1.1
Cc1ccc(OC(=O)c2cn(-c3ccccc3)nc2-c2cccnc2)cc1,14.3,10.3,55.4*,9.6,45.1*,-14.4
Cc1cccc(NC(=O)CN2C(=O)CC(c3ccccc3)=Nc3ccccc32)c1C,3.2,-1.1,15.9,17.2,33.7*,11.1
Cc1ccc(-c2ncc(C(=O)Nc3ccc(F)cc3)c(-c3ccncc3)n2)cc1,-16.0,-14.5,-58.1,-8.1,-226.1,48.3*
Cc1nc(NC2CC2)sc1C(=O)NC1CCCC1,5.9,0.0,1.5,1.3,-49.1,0.8
COc1ccc(-c2cc(C)no2)cc1S(=O)(=O)Nc1ccc(-c2ccno2)cc1,1.2,0.7,9.7,3.9,28.5,58.7*
Cc1cccc(CNC(=O)Cn2cc(-c3nnc(C)o3)c3ccccc32)c1,4.1,2.4,26.7,0.0,28.9,13.3
COc1ccc(NC(=O)Cn2c(=O)n(-c3ccc(CC(=O)NCc4ccco4)cc3)c(=O)c3ccccc32)cc1Cl,-0.3,20.4,11.9,60.6*,-0.9,74.5*
CC(CNC(=O)CCc1nnc2ccc(N3CCCCC3)nn12)c1ccccc1 (configuration not stated),-7.2,0.0,-3.7,0.3,0.7,-3.7
CCCNc1cc(-c2ccccc2)nc2nc(-c3cccnc3)nn12,6.3,6.3,54.3*,2.2,29.8,4.3
Cc1ccc(C2=Nc3ccccc3N(CC(=O)Nc3cccc(C)c3C)C(=O)C2)cc1C,11.7,2.1,36.1*,12.0,33.9*,43.1*
CC(C)C1Nc2ccc(C(=O)NCc3ccccc3)cc2NC1=O (configuration not stated),6.7,0.0,36.3*,6.2,-7.4,0.0
Cc1cc(OCC(=O)Nc2ccccc2C#N)nc(N2CCCCCC2)n1,-9.2,-2.0,-9.9,-4.5,·,-17.6
